# Experimental data reported in the supplement of paper PMC9694430.
# Structures can show the parent of a compound that is named as a salt.
# Tested on: LOC_OS01G14860-cb001
# Assay: thermal shift delta Tm vs DMSO control; higher = stronger stabilization (binding)
# Details: 12.5 µM; protein concentration 2 µM
# Procedure, shortened: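 Purified, E. coli-expressed rice kinase domain constructs were tested by differential scanning fluorimetry in 96-well plates: 19.5 μl of 2 μM kinase in 100 mM potassium phosphate pH 7.5, 150 mM NaCl, 10% glycerol, 5 × SYPRO Orange, plus compound in DMSO. Fluorescence was read from 25°C to 95°C at 0.05°C/s. Melting temperatures came from Boltzmann fits, and the shift is the triplicate mean relative to protein with DMSO alone.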
row,SMILES,thermal shift delta Tm [°C]
1,COc1cc(C(=O)N2CCC(N3CCN(C)CC3)CC2)ccc1Nc1ncc2c(n1)N(C)c1ccccc1C(=O)N2C,-0.08
2,Cc1nc(Nc2n[nH]c3c2CN(C(=O)N[C@H](CN(C)C)c2ccccc2)C3(C)C)c2sccc2n1,4.22
3,CC(C)(C)c1cc(NC(=O)Nc2ccc(Oc3ccnc4[nH]c(=O)cnc34)cc2F)n(-c2ccccc2)n1,6.67
4,CN1CC[C@H](c2c(O)cc(O)c3c(=O)cc(-c4ccccc4Cl)oc23)[C@H](O)C1 [Flavopiridol HCl],4.95
5,CCC(=O)Nc1cccc(Oc2nc(Nc3ccc(N4CCN(C)CC4)cc3OC)ncc2Cl)c1,-0.01
6,N#CC(=C(/N)Sc1ccccc1N)/C(C#N)=C(\N)Sc1ccccc1N,0.53
7,Clc1ccc(C2(c3ccc(-c4cn[nH]c4)cc3)CCNCC2)cc1,0.54
8,O=c1c(O)c(-c2cc(O)c(O)c(O)c2)oc2cc(O)cc(O)c12 [Myricetin],5.72
9,CN1CCN(Cc2ccc(NC(=O)Nc3ccc(Oc4ccnc(N)n4)cc3)cc2C(F)(F)F)CC1,7.67
10,CN1CCN(c2nc(C3=C(c4c[nH]c5ccccc45)C(=O)NC3=O)c3ccccc3n2)CC1 [Sotrastaurin],3.2
11,O=C(c1ccc(/C=C/c2n[nH]c3ccccc23)cc1)N1CCNCC1,1.8
12,N#CC1(c2ccc(NC(=O)c3cccnc3NCc3ccncc3)cc2)CCCC1 [Apatinib],0.52
13,Cc1cc(O)c(-c2ccc([C@@H](C)CN)cc2)c2c1[nH]c(=O)c1sccc12 [OTS514 hydrochloride],5.36
14,Oc1cc(O)cc(/C=C/c2ccc(O)c(O)c2)c1 [Piceatannol],1.02
15,COc1cc(N2CCC(N(C)C)CC2)ccc1Nc1ncc(Cl)c(Nc2ccccc2P(C)(C)=O)n1,0.31
16,O=C1NC(=O)C(c2ccccc2[N+](=O)[O-])=C1Nc1ccc(O)c(Cl)c1,0.92
17,O=C(O)c1ccc(Nc2ncc3c(n2)-c2ccc(Cl)cc2C(c2c(F)cccc2F)=NC3)cc1,0.03
18,CCN1CCN(Cc2ccc(Nc3ncc(F)c(-c4cc(F)c5nc(C)n(C(C)C)c5c4)n3)nc2)CC1,7.4
19,Cc1cc(CN2CCN(c3c(Br)cnc4nc(-c5ccc(N6CCN(C)CC6)cc5)[nH]c34)CC2)no1,0.83

row,SMILES,thermal shift delta Tm [°C]
1,Cn1ncc(Cl)c1-c1cc(C(=O)N[C@H](CN)Cc2ccc(F)c(F)c2)oc1Cl,0.15
2,CCS(=O)(=O)Nc1ccc2c(c1)/C(=C(/Nc1ccc(CN3CCCCC3)cc1)c1ccccc1)C(=O)N2 [Hesperadin],4.63
3,CC1(COc2ccc3c(c2)ncn3-c2ccc3cccc(N4CCC(N)CC4)c3n2)COC1,1.96
4,Oc1cccc(-c2nc(N3CCOCC3)c3oc4ncccc4c3n2)c1,0.17
5,O=C(O)c1ccc(-c2c[nH]c3ncc(-c4ccccc4)cc23)cc1C1CCCC1,5.49
6,C[C@H](CN(C)C)Oc1nc(Nc2cc3cccc(Cl)c3cn2)cnc1C#N,0.9
7,CC(C)(C)c1nc(-c2ccc(NC(=O)Nc3cccc(C(F)(F)F)c3)c3ccccc23)c2c(N)nccn12 [kira6],1.63
8,COc1ccc(COc2ccc(Cc3cnc(N)nc3N)cc2OC)cc1,0.12
9,COc1cc(-c2cc(-c3ccc(N4CCNCC4)cc3)cnc2C)cc(OC)c1OC,-0.12
10,CC(C)Nc1cc(-c2c[nH]c(C(=O)N[C@H](CO)c3cccc(Cl)c3)c2)c(Cl)cn1,5.82
11,COc1c(C)c(C(=O)c2ccc(N)c(C(=O)O)c2)n2ccccc12,0.24
12,CN(C)C/C=C/C(=O)Nc1cc2c(Nc3ccc(F)c(Cl)c3)ncnc2cc1O[C@H]1CCOC1 [Afatinib (BIBW2992)],2.91
13,CN1CC[C@H](c2c(O)cc(O)c3c(=O)cc(-c4ccccc4Cl)oc23)[C@H](O)C1 [Flavopiridol (Alvocidib)],4.54
14,CC(C)Oc1ccc(-c2nn([C@@H](C)c3oc4ccc(F)cc4c(=O)c3-c3cccc(F)c3)c3ncnc(N)c23)cc1F,0.59
15,N#Cc1ccc2ncnc(NCCc3ccccc3)c2c1 [Senexin A],0.78
16,CN(C)C/C=C/C(=O)Nc1ccc(C(=O)Nc2cccc(Nc3ncc(Cl)c(-c4c[nH]c5ccccc45)n3)c2)cc1,7.28
17,COc1cc2c(cc1OC)[C@@H]1C(=O)c3ccc4c(c3O[C@@H]1CO2)C=CC(C)(C)O4 [Deguelin],0.23
18,CC(C)(C)c1cnc(CSc2cnc(NC(=O)C3CCNCC3)s2)o1,5.74
19,CNC(=O)c1ccccc1Nc1cc(Nc2ccc(N3CCOCC3)cc2OC)ncc1C(F)(F)F,1.05
